# FBPA Giardia inh = qHTS Assay for Inhibitors of Fructose-1,6-bisphosphate Aldolase from Giardia Lamblia; A8B2U2; purified Giardia FBPA; Potency, µM (top dose mostly 59.6 µM), for the others: at the top dose activity, negative = inhibition, actives largely listed as inhibitors; actives 0.71% (n = 290,000); AID 2451, 2010; further: potency means the concentration at half of the fitted maximal effect; on the % scale 0 is the no-effect control and ±100 the full control effect; nearly all actives have a fitted effect of over 55% in size
# Target sequence (A8B2U2 whole entry, looked up): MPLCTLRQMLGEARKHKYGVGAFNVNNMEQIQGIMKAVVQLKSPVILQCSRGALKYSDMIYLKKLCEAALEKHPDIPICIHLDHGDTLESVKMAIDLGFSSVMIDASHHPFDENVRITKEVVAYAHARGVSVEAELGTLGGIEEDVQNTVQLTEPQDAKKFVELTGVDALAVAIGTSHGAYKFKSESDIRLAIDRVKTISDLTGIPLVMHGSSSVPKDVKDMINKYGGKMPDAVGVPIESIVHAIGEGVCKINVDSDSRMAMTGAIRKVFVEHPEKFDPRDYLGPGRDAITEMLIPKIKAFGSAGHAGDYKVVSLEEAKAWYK
#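 Giardia FBPA (40 nM reagent) was preincubated 10 min at RT with compound (up to 57.5 uM final), then substrate plus GAPDH/TPI/NAD/arsenate coupling system with diaphorase/resazurin was added; resorufin fluorescence (525/598 nm) was read after 20 min.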
# Tb PYK inh = qHTS of Trypanosoma Brucei Inhibitors; actives 0.12% (n = 410,000); TbPYK enzyme, Kinase-Glo Plus ATP luminescence, 45 min; Potency, µM (doses to about 76.8 µM), inactives show at the top dose activity, negative = inhibition, usual class: inhibitors; AID 624173, 2012; further: potency means the concentration at half of the fitted maximal effect; on the % scale 0 is the no-effect control and ±100 the full control effect; nearly all actives have a fitted effect of over 50% in size
#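 Luminescent Kinase-Glo Plus end-point after 45 min room-temperature reaction of T. brucei pyruvate kinase started with 130 uM ADP (final). Buffer TEA 50 mM pH 7.2 with KCl, MgCl2, BSA, Tween-20; titration-based qHTS with fitted concentration-effect curves.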
# Shiga inhibitor = A qHTS for Small Molecule Inhibitors of Shiga Toxin | inhibition, % at 38.7 µM | Vero cells, Shiga toxin protein synthesis inhibition reporter | actives 9.2% (n = 290,000); in the data active means inhibition mostly above about 28%, no sharp cut-off; inactive means mostly below about 43%; further: 0% is about no effect
# LmPK inh = qHTS Assay for Inhibitors of Leishmania Mexicana Pyruvate Kinase (LmPK); Q27686; purified LmPK, Kinase-Glo ATP luminescence, 1 h; Potency, µM (series often up to 57.5 µM), for the others: top-dose activity change, negative = inhibition, most hits filed as inhibitors; actives 0.37% (n = 290,000); further: potency means the concentration at half of the fitted maximal effect; on the % scale 0 is the no-effect control and ±100 the full control effect
#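 Kinase-Glo luminescence read after 1 h RT reaction of 0.1 nM LmPK with 0.5 mM PEP and 0.1 mM ADP. Activity scaled between uninhibited and enzyme-free controls.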
# CHX counter = Cycloheximide Counterscreen for Small Molecule Inhibitors of Shiga Toxin; cell reporter, cycloheximide protein synthesis inhibition counterscreen; max response, %; actives 12% (n = 300,000); AID 2314, 2010; in the data active means max response mostly above about 13%, no sharp cut-off; inactive means mostly below about 14%; further: read at 38.3 µM for the half of the compounds with a filed dose; 0% is about no effect
# Sm TGR inh = qHTS Assay for the Inhibitors of Schistosoma Mansoni Peroxiredoxins; Potency, µM (doses to about 114 µM), for the others: at the highest dose activity change, negative = inhibition, actives largely listed as inhibitors; actives 3% (n = 360,000); AID 485364, 2010; purified TGR, DTNB reduction, TNB absorbance 405 nm; Schistosoma mansoni thioredoxin glutathione reductase (TGR), Q962Y6; further: potency means the concentration at half of the fitted maximal effect; on the % scale 0 is the no-effect control and ±100 the full control effect; nearly all actives have a fitted effect of over 60% in size
#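 Kinetic colorimetric format: TGR-catalysed, NADPH-driven DTNB reduction monitored via TNB absorbance. Enzyme dispensed at 20 nM; compound exposure 15 min at room temperature before reaction start.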
# * = called active by the depositor; i = inactive; ? = inconclusive; . = not tested or not shown; [ ] = remark or other dose. Shown is part of a subset that was picked to be rich in hits. Unless noted, the call rests on the fitted dose curve; in most records, active means well fitted curve in the direction sought with a large enough effect; inconclusive means small, poorly fitted or top-dose-only effect, or another doubt; inactive means no such curve, though single readings can be large; an effect the other way counts as inactive or inconclusive.
SMILES,FBPA Giardia inh,Tb PYK inh,Shiga inhibitor,LmPK inh,CHX counter,Sm TGR inh
N/C(=N\OC(=O)Cc1cccs1)c1ccc(Br)cc1,4.5%,4.2%,81.2*,1.1%,50.0*,1.3%
CC1CCCCN1S(=O)(=O)c1ccc(C(=O)Nc2sccc2C(N)=O)cc1 (stereo not drawn),0.6%,0.4%,60.1*,-2.0%,55.9*,-6.3%
Cn1c(C(=O)NCC2CCCO2)cc2oc3ccccc3c21 (stereo not drawn),-6.9%,5.5%,102.9*,0.4%,34.7*,5.5%
COc1ccc(-c2ccc(-c3noc(C)n3)c(OC)n2)cc1,2.9%,-11.3%,62.0,1.1%,22.8*,1.9%
Cc1cc(C)nc(N/N=C/c2cc3c(cc2[N+](=O)[O-])OCO3)n1,-17.3%,0.1%,0.8,-4.3%,15.2,-2.5%
COc1cc(CNC(=O)C2CCC(=O)N(C3CCCCCC3)C2)cc(OC)c1 (stereo not drawn),2.6%,4.5%,-8.3,-3.0%,-2.2,-10.1%
COc1ccc(OC)c(NC(=O)c2cccc(NC(=O)c3ccccc3)c2)c1,-0.7%,0.1%,20.9,2.1%,5.9,28.8%
CCc1ccccc1Nc1nn2c(=O)c3ccc(C(=O)NCCC4=CCCCC4)cc3nc2s1,.,0.5%,.,.,.,1.1%
O=C(Nc1cccnc1)c1ccccc1O,-9.0%,-0.6%,57.6*,-5.0%,20.7*,8.2%
COc1ccc(N(Cc2cccs2)C(=O)COc2ccc(C(C)C)cc2)cc1,.,10.7%,.,.,.,3.2%
CCN(CC(=O)Nc1ccc2c(c1)OCCO2)Cc1cc(=O)oc2c(C)c(C)ccc12,-1.0%,-5.2%,-3.7,1.2%,9.1*,-10.7%
O=C(CCC(=O)N(CC(=O)NC1CCCC1)c1ccccc1F)Nc1nccs1,4.3%,-1.8%,-8.1,0.4%,-4.2,2.2%
Oc1ccc(Nc2nc(-c3ccc(Cl)cc3)cs2)cc1,-10.9%,.,110.0*,.,47.1*,.
O=C(O)Cn1ccnc1[N+](=O)[O-],.,3.2%,.,.,.,.
O=C(Nc1ccccc1)C1=C[C@H](c2ccc3c(c2)OCO3)C[C@H](OCCCCO)O1,-7.5%,-5.2%,117.1*,-1.9%,47.3*,?
Cc1ccc(COC(=O)c2[nH]c3c(c2C)C(=O)CC(c2ccc(Cl)cc2)C3)cc1 (stereo not drawn),.,4.5%,.,.,.,?
COCCCNC(=O)c1ccc2nc([C@@H]3O[C@H](CO)[C@H](O)[C@H](O)[C@H]3O)[nH]c2c1,.,-0.5%,.,.,.,.
CCc1ccc(NC(=O)C(=O)NCc2ccccn2)cc1,0.8%,-0.8%,59.7*,4.6%,23.9*,0.0%
Cc1nc(SCc2cccc(Oc3ccccc3)c2)n[nH]1,.,0.0%,47.4,2.1%,46.5*,-2.6%
CN(CCO)c1cc(Sc2nc3ccccc3s2)c2nonc2c1[N+](=O)[O-],-18.8%,-10.8%,-3.6,0.7%,-1.8,0.316µM*
Cn1c(SCc2ccccc2)nnc1-c1cnccn1,5.5%,0.0%,97.4*,-1.3%,37.0*,9.2%
CCC1CCCCN1S(=O)(=O)c1ccc(C(=O)Nc2sc3c(c2C(=O)NC)CCC3)cc1 (stereo not drawn),.,0.7%,.,.,.,?
CC1Cc2ccccc2N1S(=O)(=O)c1nnc(NC(=O)c2ccccc2Br)s1 (stereo not drawn),.,-3.1%,.,.,.,3.4%
C[C@@H]1NC(=O)[C@@H](C)COC(=O)[C@H](C)NC(=O)[C@@H](C)COC1=O,0.0%[12.9 µM],.,.,.,.,.
Cc1ccccc1OCC(=O)OCC(=O)c1ccc(OCc2ccccc2)cc1,-3.2%,-3.4%,80.8*,8.4%,59.5*,0.1%
CNC(=O)N(O)C1N(c2ccccc2)C(=S)SC1(C)C (stereo not drawn),-4.0%,3.5%,-8.6,-0.7%,7.1,1.4%
COCCCN1C(=O)C(CC(=O)NCCCCc2ccccc2)CC(C(=O)N(C(C)C)C(C)C)=C1C (stereo not drawn),.,2.0%,.,.,.,.
Cc1cc(C)c(C(=O)COC(=O)c2cccnc2Cl)c(C)c1,-0.9%,-6.5%,89.9*,-1.1%,56.2*,17.2%
O=C(Nc1ccccc1OC(F)F)c1ccc(N2CCCC2=O)cc1,.,2.5%,.,.,.,.

# Screening results as filed in PubChem.
